Outcome and AC50 data for 40 molecules are collected here from PubChem BioAssay (EPA / NIEHS).

Calls of active or inactive are those of the source. How the source made its calls: active means hit-call score of the fitted dose curve at least 0.9, where 1 is the maximum; inactive means score below 0.9.

The term AC50 denotes the concentration giving half of the maximal activity seen.

Read-out in the experiment: solute carrier (SLC22A1), SLC22A1 (gene 6580)
In words: LTEA_HepaRG_SLC22A1: Life Technologies and Expression Analysis (LTEA) Assay for solute carrier (SLC22A1) using HepaRG (AID 2283524).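 On AC50: TaqMan qRT-PCR normalized to ACTB GAPDH and POLR2A housekeeping genes.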 To be noted: mRNA level, 48 h; actives raise or lower the signal. Here is the method:
LTEA_HepaRG is a cell based, multiplexed-readout assay that uses HepaRG, a human liver cell line, with measurements taken at 48 hours after chemical dosing on a 96-well plate.LTEA_HepaRG_SLC22A1 is one of 102 assay component(s) measured in the LTEA HepaRG cell culture assay. It is a marker of NR mediated transport.Data from the assay component LTEA_HepaRG_SLC22A1 was analyzed into 1 endpoint. This assay endpoint, LTEA_HepaRG_SLC22A1, was analyzed with bidirectional fitting relative to DMSO as the negative control and baseline of activity. Using a type of inducible reporter, measures of mRNA induction for gain or loss-of-signal activity can be used to understand regulation of transcription factor activity. To generalize the intended target to other relatable targets, this assay endpoint is annotated to the transporter intended target family, where the subfamily is organic cation transporter.
A total of 1060 chemcials from the ToxCast library were tested in eight-point concentration-response experiments. Cell culture and cytotoxicity assays were conducted at Thermo Fisher Scientific's Custom Services facility (Madison, WI). A single lot of human HepaRG cells (Thermo Fisher Scientific, Frederick, MD) was used for the cell culture experiments. 96-well format collagen type I coated plates of human HepaRG cells were prepared using established methods. Briefly, cryopreserved HepaRG cells were thawed, plated at a density of approximately 100,000 cells/well in HepaRG Thaw, Plate, and General Purpose media (HPRG770, Thermo Fisher Scientific), and incubated for 48 hours. 0.5% DMSO was selected as vehicle control to balance the requisite need of DMSO in HepaRG cultures to maintain differentiation (for example, baseline metabolism, proportions of hepatocytes vs. cholangiocytes), while enabling further hepatic receptor pathway activation (for example, PXR and CAR) in response to chemical exposure. 48 hours after plating, the culture medium was replaced with HepaRG Serum-Free Incudtion Media. Cells were exposed to each test chemical in duplicate and maintained in CO2 incubators for another 48 hours. Chemical plates were thawed to room temperature and 200x concentrations of treatment groups were prepared. 8-point conentration-reponse curves were made with the highest exposure at 100 uM, followed by half-log dilutions, all in 0.5% DMSO. Each test plate contained variouse controls, induction positive controls (1mM phenobarbital), cytotoxicity positive controls ([…] aflatoxin B1), vehicle controls (0.5% DMSO), and total lysis controls (0.5% DMSO). Cell morphology images were taken using an Essen IncuCyte FLR automated microscope, with six 96-well plates imaged in about 24 minutes. Images were captured and exported and JPEG files. Spent culture media was transfered to black-well plates for the LDH assay, and remaining media was sorted at -80 C for later use. Cells were treated with RLT buffer and frozen until shipped for gene expression analysis. Total RNA was isolated from the cell suspension in 75 uL of Buffer RLT (Qiagen, Germantown, MD 20874) by Quintiles/Expression Analysis (Durham, NC) using a custom isolation procedure. Total RNA from each plate well was transferred to a preamplification plate. Fluidigm's 96.96 Dynamic ArrayTM (Fluidigm, Amsterdam, the Netherlands) technology was used for gene expression analyses by quantitative reverse transcription polymerase chain reaction (qRT-PCR, performed by Quintiles/Expression Analysis, Durham, NC)89. Standard TaqManTM Assays (Applied Biosystems/ThermoFisher Scientific, Foster City, CA) were used to assess the expression of 93 genes selected based on their selectivity and sensitivity to important hepatic receptors known to be modulated by environmental chemicals; importance in human hepatocyte functionality; and hepatotoxicity. […]
`CCCCCCCCC(=O)O`: the outcome was inactive.
Still for that read-out and setting: the entry for `CCCOc1sc(C(=O)N2CCC(c3cc(CN)ccc3F)CC2)c(C)c1Br` is “inactive”; for `CCOC(=O)CC(O)(CC(=O)OCC)C(=O)OCC` it is “inactive”.
In the case of `c1ccc2cc3c(ccc4ccccc43)cc2c1`, the AC50 was 18.6 µM (active).
For the molecule `OC1CCCCC1`, the outcome was inactive.
Consider `Nc1cccc2c(N)cccc12`, for which the AC50 is 50 µM (active).
On the same count and under the same terms, the figure for `CC1=C(/C=C/C(C)=C/C=C/C(C)=C/C(=O)O)C(C)(C)CCC1` is 22.9 µM (active).
For `c1ccc2c(c1)ccc1ccccc12`, the call was inactive.
For the molecule `Oc1cc2ccccc2c2ccccc12`, the AC50 is 50 µM (active).
The same measure, in the same setting: the figure for `CCc1ccc(CCOc2ccc(CC3SC(=O)NC3=O)cc2)nc1` (stereo not given) is 66.6 µM (active); for `C#C[C@]1(O)CC[C@H]2[C@@H]3CCC4=CC(=O)CC[C@@H]4[C@H]3CC[C@@]21C` it is 32.1 µM (active).
Take `OC1CCC(C2CCCCC2)CC1` (stereo not given): the molecule was called inactive.
The same measure, in the same setting: the entry for `c1ccc2c(c1)Cc1ccccc1-2` is “inactive”.
`CC(C)(C)CC(C)(C)c1ccc(O)c(-n2nc3ccccc3n2)c1`: the AC50 was 74.5 µM (active).
As to `CN1CCC[C@H]1c1cccnc1`, the molecule was called inactive.
On the same count and under the same terms, the entry for `CC(C)(C)c1cc(C(C)(C)C)c(O)c(C(C)(C)C)c1` is “inactive”; for `CCCCCCC(=O)O` it is “inactive”.
The same measure, in the same setting: the entry for `Oc1cccc(O)c1` is “inactive”; for `CCCCCCCCOC(=O)CCCCCCCCC(=O)OCCCCCCCC` it is “inactive”.
`CCC(=C(c1ccc(O)cc1)c1ccc(OCCN(C)C)cc1)c1ccccc1`: the AC50 was 93.4 µM (active).
Consider `O=[N+]([O-])c1ccc(O)cc1`, for which the call was inactive.
On the same count and under the same terms, the entry for `CN(C)C=O` is “inactive”.
The same measure, in the same setting: the entry for `CCCCCCCCCCCCCCCS(=O)(=O)Oc1ccccc1` is “inactive”; for `CC(C)CCCCCCOC(=O)CCCCC(=O)OCCCCCCC(C)C` it is “inactive”.
On the same count and under the same terms, the entry for `CCCOC(=O)c1ccc(O)cc1` is “inactive”.
Regarding `CCCCC(CC)COC(=O)CCCCC(=O)OCc1ccccc1` (stereo not given), the call was inactive.
Same read-out and setting: the entry for `COCC(C)O` (stereo not given) is “inactive”; for `CC(=O)CC(C)(C)O` it is “inactive”; for `CC[C@H](C)[C@@H](C(=O)O)n1sc2ccccc2c1=O` it is “inactive”.
Regarding `CC#C[C@]1(O)CC[C@H]2[C@@H]3CCC4=CC(=O)CCC4=C3[C@@H](c3ccc(N(C)C)cc3)C[C@@]21C`, the AC50 was 25.2 µM (active).
`COc1ccc([N+](=O)[O-])cc1N`: the result was inactive.
`CCc1nn(C2CCCCC2)c2cc(C3(C#N)CCC(C(=O)O)CC3)ccc12` (stereo not given): the AC50 was 72.6 µM (active).
Same read-out and setting: the figure for `NC(=O)N1C(=O)C(C(=O)c2cc(Cl)cs2)c2cc(F)c(Cl)cc21` (stereo not given) is 16.1 µM (active); for `CCN(CC)CCNc1ccc(CNC=O)c2sc3ccc(OC)cc3c(=O)c12` it is 13.9 µM (active).
On the same count and under the same terms, the figure for `CC(=O)NC1(c2cccc(F)c2)CCN(CC[C@@]2(c3ccc(Cl)c(Cl)c3)CN(c3ccccc3)C(=O)CO2)CC1` is 77.2 µM (active).
`CC(C)(C)c1cccc(C(C)(C)C)c1O`: the result was inactive.
The same measure, in the same setting: the entry for `COC(=O)CCCCC(=O)OC` is “inactive”.
For the molecule `ClC1=C(Cl)C(Cl)(Cl)C(Cl)=C1Cl`, the call was inactive.
On the same count and under the same terms, the entry for `CCCCC(CC)COC(=O)CCCCC(=O)OCC(CC)CCCC` (stereo not given) is “inactive”.
Regarding `NC(=O)N(O)[C@@H]1C=C[C@H](Oc2cccc(Oc3ccc(F)cc3)c2)C1`, the AC50 is 63.6 µM (active).
